Screens: PubChem BioAssay, National Center for Advancing Translational Sciences (NCATS)
This is a sample that favours compounds with a hit; in the whole collection about 0.41% have one here.
TRPML1 agonist – human mucolipin-1 channel agonism. Q9GZU1. TRPML1-expressing cells, Ca2+ dye fluorescence, FDSS. activation, % (no concentration beside the values). 410,000 tested, 0.12% active. AID 624414; in the data active means activation above about 50%; inconclusive means mostly about 30% to 49%; further: 0% is about no effect
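Agonist activity was taken from a 110 s kinetic Ca2+ dye read on the FDSS after pinning compounds onto TRPML1-DL cells. The cells were seeded at 1,500/well with Tet inducer, incubated about 16 h, then dye-loaded at room temperature.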
TRPV1 agonist – human TRPV1 agonism; Q8NER1; TRPV1-expressing cells, Fluo-8 calcium influx, agonist mode; activation, % at 8.33 µM; 320,000 tested, 0.19% active; AID 540275; in the data active means activation above about 80%; inconclusive means between about 30% and that limit; further: 0% is about no effect
Target sequence (Q8NER1 whole entry, looked up): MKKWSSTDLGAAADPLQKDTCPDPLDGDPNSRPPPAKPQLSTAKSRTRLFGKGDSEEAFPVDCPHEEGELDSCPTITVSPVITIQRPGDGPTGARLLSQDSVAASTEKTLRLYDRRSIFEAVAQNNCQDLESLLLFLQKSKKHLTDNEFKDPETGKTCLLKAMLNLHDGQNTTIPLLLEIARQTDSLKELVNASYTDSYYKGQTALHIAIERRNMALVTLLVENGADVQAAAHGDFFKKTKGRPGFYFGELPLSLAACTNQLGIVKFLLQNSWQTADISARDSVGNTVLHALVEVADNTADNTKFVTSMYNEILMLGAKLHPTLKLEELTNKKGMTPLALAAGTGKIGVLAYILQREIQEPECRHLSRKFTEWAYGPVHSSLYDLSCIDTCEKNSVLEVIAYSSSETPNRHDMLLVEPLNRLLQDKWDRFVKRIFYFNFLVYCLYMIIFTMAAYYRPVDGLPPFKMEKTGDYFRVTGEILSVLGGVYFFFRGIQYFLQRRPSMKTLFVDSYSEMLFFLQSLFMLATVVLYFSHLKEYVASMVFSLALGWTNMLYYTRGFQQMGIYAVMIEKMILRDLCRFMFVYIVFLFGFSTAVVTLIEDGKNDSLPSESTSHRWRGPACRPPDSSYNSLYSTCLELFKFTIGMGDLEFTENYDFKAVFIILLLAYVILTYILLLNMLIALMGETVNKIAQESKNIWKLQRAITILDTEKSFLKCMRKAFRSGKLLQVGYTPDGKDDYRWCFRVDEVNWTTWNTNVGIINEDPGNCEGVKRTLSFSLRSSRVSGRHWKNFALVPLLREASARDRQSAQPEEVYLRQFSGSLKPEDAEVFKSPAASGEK
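Cells expressing TRPV1 were dye-loaded with Fluo-8 and read kinetically: 10 s baseline, 3 min after compound (agonist portion), then 2 min after EC20 capsaicin (allosteric enhancer portion). Calcium-bound dye fluorescence at 480/520 nm.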
TRPV1 potentiator – human TRPV1 potentiation | Q8NER1 | TRPV1-expressing cells, Fluo-8 calcium influx, capsaicin EC20 potentiation | potentiation, % at 8.33 µM | 320,000 tested, 0.02% active | AID 540277; in the data active means potentiation above about 80%; inconclusive means between about 30% and that limit; further: 0% is about no effect
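Cells expressing TRPV1 were dye-loaded with Fluo-8 and read kinetically: 10 s baseline, 3 min after compound (agonist portion), then 2 min after EC20 capsaicin (allosteric enhancer portion). Calcium-bound dye fluorescence at 480/520 nm.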
LDHA inh – blocks human lactate dehydrogenase A; P00338; purified LDHA, NADH/diaphorase-resazurin fluorescence; active compounds read low; activity change, % (values are at about 110 or 230 µM); 480,000 tested, 0.15% active; AID 1347041; in the data active means activity change below about -30%; inconclusive means mostly about -25% to -30%;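 further: plate controls were DMSO wells for no effect and wells without enzyme for full effect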
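LDH5 2 nM; NADH 0.06 mM, pyruvate 0.2 mM; 200 mM Tris pH 7.4, EDTA, Tween-20; 5 min RT. Detection: diaphorase 0.133 mg/mL + resazurin 37 µM, fluorescence ex540/em590 at 0 and 20 min; normalized to enzyme-free and DMSO wells.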
TRPML1 inh – inhibitors of human TRPML1 channel; TRPML1-inducible cells, Ca2+ dye fluorescence, FDSS; active compounds read low; inhibition of EC80 agonist-evoked calcium signal; activity change, negative = inhibition, % (concentration not given with the values); 390,000 tested, 0.02% active; AID 624415; in the data active means activity change below about -50%; inconclusive means between about -30% and that limit;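 further: stimulus is agonist 54-4 at its EC80 concentration; on the % scale 0 is the no-effect control and ±100 the full control effect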
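Tet-induced TRPML1-DL cells loaded with Ca8 no-wash calcium dye were read kinetically on FDSS. Compound addition was followed by EC80 agonist 54-4 (4 uM final); inhibition was read over 110 s.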
* = called active by the depositor; ? = inconclusive; · = not tested or not shown.

SMILES	TRPML1 agonist	TRPV1 agonist	TRPV1 potentiator	LDHA inh	TRPML1 inh
CCOc1cc(CNCC(O)c2ccccc2)ccc1Oc1nnnn1-c1ccccc1 (stereo not drawn)	·	·	·	5	·
CC(C)CNC(=O)C(=O)Nc1ccc2cc[nH]c2c1	·	·	·	3	·
Cc1ccc(C)c(NC(=O)CCn2nc(C)c3c(C)n(-c4ccccc4)nc3c2=O)c1	-1	·	·	-6	-54*
Cc1ccc2oc(C(=O)NCC3CCOCC3)c(C)c2c1	0	84*	-12	-4	-19
c1ccc2c(-c3csc(NC4CCCC4)n3)c[nH]c2c1	·	·	·	9	·
Cn1c(SCC(=O)Nc2cccc(Br)c2)nnc1-c1cc2ccccc2o1	0	3	-5	0	17
COc1cccc(C(=O)Nc2nc3ccccc3s2)c1	0	15	-10	-3	7
COc1cc(CNc2ccc3[nH]c(=O)[nH]c3c2)ccc1OCc1c(F)cccc1Cl	0	90*	-9	2	-26
CCCCCn1nc(C(=O)Nc2ncc(C)s2)c2ccccc2c1=O	·	·	·	11	·
Cc1cccc(Cl)c1OCCCn1ccnc1	2	-2	13	-37*	-6
CCOC(=O)C(/C=C(\C#N)C(=O)OCC)=C(/N)N1CCN(c2ccc(Cl)cc2)CC1	69*	-1	10	3	-10
Cc1c(OCC(=O)N2CCC(C(N)=O)CC2)ccc2c1oc(=O)c1ccccc12	·	91*	7	-3	·
O=C(CBr)c1ccc(Oc2ccc(C(=O)C[n+]3ccccc3Cl)cc2)cc1	0	·	·	-72*	·
COc1ccc(/C=C/C(=O)Nc2ccc(N3CCOCC3)cc2)cc1	0	?	-14	-4	-13
CCCCN(CCCC)Cc1ccc(C(=O)NNC(=O)Nc2ccccc2)o1	0	3	-3	-8	36
COc1ccc(NC(=O)c2ccc(Br)c(S(=O)(=O)N3CCOCC3)c2)cc1	-1	98*	-27	4	-6
O=C(c1cccs1)N1C[C@@H](O)[C@H](n2cc(C3CC3)nn2)C[C@@H]1c1ccc(Cl)cc1	-1	·	·	-2	-6
COC(=O)C1(NC(=O)COc2cccc(F)c2)CCCCC1	·	·	·	-11	·
CCc1ccc(OCCCC(=O)NCc2ccccc2)cc1	0	83*	-12	-4	-21
Cn1c(NCCc2ccccc2)cc(=O)n(C)c1=O	-2	4	-4	-5	19
COC(=O)C(C)Oc1ccc2c(=O)c(-c3ccc4c(c3)OCCO4)coc2c1 (stereo not drawn)	·	·	·	-34*	·
O=C1NNC(c2ccccc2)=N/C1=C\c1ccccc1Cl	1	94*	-14	21	-6
CC(C)(C)OC(=O)NC(C)(C)C(=O)NCC(O)c1ccccc1 (stereo not drawn)	·	·	·	-8	·
Fc1ccc(CNC(=S)NCc2ccccc2)cc1	1	84*	-4	-4	23
O=C(c1cccs1)N1C[C@@H](n2cc(C3CC3)nn2)[C@H](O)C[C@@H]1c1ccccc1	0	·	·	-37*	15
SMILES	TRPML1 agonist	TRPV1 agonist	TRPV1 potentiator	LDHA inh	TRPML1 inh
Cn1c(SCC(=O)Nc2cccc(C(=O)O)c2)nnc1-c1cc2cc(Br)ccc2o1	0	5	17	-34*	-3
CC(=O)NCc1ccc(-c2nc3ccccc3s2)cc1	0	?	-13	3	7
CCN(CC)c1ccc2cc(-c3nnc(-c4ccncc4)o3)c(=O)oc2c1	116*	107*	?	0	?
NC(=O)c1ccc(NC(=O)C(F)(OC(F)(F)C(F)(F)C(F)(F)F)C(F)(F)F)cc1 (stereo not drawn)	·	·	·	25	·
COc1ccc(OC)c(C(c2nnnn2CCc2ccccc2)N2CCN(c3ccccc3)CC2)c1 (stereo not drawn)	51*	22	-2	-6	-11
O=C1CCC/C(=N/NC(=O)c2sc3ccccc3c2Cl)C1	58*	23	15	-11	-7
CCC(Cn1nnc2ccccc2c1=O)NC(=O)Nc1ccc(C)c(C)c1 (stereo not drawn)	0	·	·	1	-69*
O=C(O)c1ccc2c3c(cccc13)C(=O)N(c1ccccc1)C2=O	1	2	0	3	-7
COC(=O)[C@@H](NC(=O)N1CCN(C(=O)C2COc3ccccc3O2)CC1)C(C)C (stereo partly drawn)	1	-1	10	-1	-60*
